In all, about 52,000 sequences went through this assay and about 210 (0.4%) were called active. This excerpt belongs to a sample that is enriched for actives. A number with no mark means an inactive call.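 Rule for the calls: active = gene whose silencing raises cell survival under the drug, median off-target-corrected z-score across its silencing RNAs 2 or more; inactive = the rest.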

105 sequences from PubChem BioAssay AID1347423 (Functional Genomics Laboratory (NCATS/FGL), 2020) can be followed below.

The experiment is described as follows: Resistance to Poly (ADP-Ribose) Polymerase inhibitor: Gene Identification via Genome-wide siRNA Screen. The following applies: mouse BRCA2 R2336H ES cells, olaparib, CellTiter-Glo viability; stronger effect = higher value. The method in brief:
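Genome-wide siRNA screen (3 siRNAs/gene, 20 nM) in mouse ES cells carrying hypomorphic BRCA2 R2336H; olaparib 500 nM added 48 h post-transfection, CellTiter-Glo viability 72 h later. Normalized to plate-median negative control; MAD z-scores, gene median, seed-adjusted.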
Take “GGACUAUCAGGACCUUUUUTT against Dnajb3”: the z-score was -1.77. GGAAGAAAGCCAUUUGCUUTT against 4632412I24Rik: the z-score was 0.766. The value for GACGGUGGGACUCACUGUUTT against Ors6 was -0.403. The value for GGUGGAGUUUGUGCAGAAGTT against 2310026J01Rik was 0.572; that for GGACAUGACCAAAAGGCUGTT against 3110006P09Rik was 2.27 (active); that for “GGGAUGAGUAUGCUUAUGGTT against Rgpr” was 0.176. The value for “CCCUUCACAACUUCUUAAUTT against Olfr872” was 0.609; that for GGUCGGUGUUUUAUCUGCUTT against BC019537 was -1.19. Regarding “CCAUUUAACCGUAAGACGUTT against Krtap8-2”, the z-score is 0.535.

Consider GGUCAUACACUUCUGCACATT against C330006K01Rik, for which the z-score was 1.27. The value for GGAUUCGGAAUACUACGAUTT against Abo was 1.79. The value for GCCAGAAACUAAUGAGAUCTT against 1110001E17Rik was 1.17 (active); that for GGAAGAAAUGGACCAGCUGTT against Brp16 was -1.27; that for GGUACAGGAAAAAAGAAGATT against Msl31 was -0.435. The value for “GCGAUUUUACGGAUCCGGUTT against Olfr1420” was -0.612; that for GGUCAUGGAAGAAGCAAAGTT against 5730555F13Rik was 2.7; that for “GGCAAGAAUCAAGGAGAGATT against Nek1” was 1.44. With GCUCGUCUAUGCUAUUUCUTT against Fath, the z-score is 0.81 (active). Take GCUGUAUUGAAGGUCCCUUTT against Olfr744: the z-score was -2.34. “GCUGAAAUCAGAAGCUAACTT against Casc3”: the z-score is 0.845. The value for GGAACAGGACUUUUGAUAATT against 2700050F09Rik was 1.03 (active); that for GGAGAAAAGGAUGUUGUUATT against 2310005P05Rik was 2.57; that for GCAUCUUCGAGGUUUCAAATT against BC006583 was 2.47. The value for “GGUGUCUGAAUUUGUGGCUTT against Abtb1” was 1.65; that for “GCCCAUUAUUUUCGGACUGTT against Olfr845” was -2.22; that for GGAAAGGACCACCUAAGUUTT against Pde6g was -2.22 (active). The value for CGUGUGAGGUUUGUGAAAGTT against Gzmf was -2.41. Regarding GCAUCGUUACAGGACUUUATT against Enpp1, the z-score is -0.601. The value for “CCACAAAGAAUGCAUUACUTT against BC022146” was -1.42; that for “GGUUAAUGGGAAACUCUGCTT against Pias3” was 2.89 (active).

With GGAGGUUUUGAUGGACUGUTT against 2610528H13Rik, the z-score was -0.424.

As for “CCUUUCAGGCCAAUUGGCATT against Ube2l6”, the z-score was 0.111. The value for GGACCUAGAGGAAGUGAAATT against Apoa1 was 2.05 (active); that for CCAGUUGGAAAUAUGACGATT against 2510002A14Rik was 0.99; that for GCGACUACUUAGACACUUUTT against 4732481H14Rik was -1.94. As to GGGACCAAGCAGGUAAAAATT against Kif3a, the z-score was 4.17 (active). On to “CCAACUCGUUAUCACUAUATT against 1700001D09Rik”, for which the z-score is -0.0393. In the case of GCUAAUUUGACAAAGACGGTT against Bfsp2, the z-score was 1.26. The value for GGACCAACAUAACCUCUACTT against BC037432 was 0.0137. As for GGCAGAGAAAAGGACCUUUTT against 2400002F11Rik, the z-score is -1.69.

For “GGAAAUCACCAGAGCUGAUTT against Atp6v0a2”, the z-score is 1.56.

For the sequence GGAGAUGCUGGACUGCUUUTT against Htr1b, the z-score is -0.751 (active). Take GGCCUUGAGGCUAUUCAUGTT against Stk16: the z-score was 0.0229. The value for “GGAGUUCAUUCUGAAUCAGTT against Etohi2” was -0.817. The value for “GGAAAAAUGGGAGUUUGAATT against 4932423M01Rik” was -0.322; that for CCAAAACAACCACAAGUAGTT against A930006D11 was -2.39; that for CCCUGACGAAGCCAUACAUTT against Bcor was -1.33.

As for GGAUGAAAUUAACUCUGAATT against Adprt1, the z-score is 2.49 (active). The value for CGAUGAGAUGCGUAUUGAGTT against Card11 was -0.977. The value for GGCUGUUUGUGGUAUAGGUTT against Lrrc3 was 1.52. The value for GGGCAUACAUAUAACCUAUTT against Plekhc1 was 0.785; that for CCUUCUGGUGCUUUUAGAGTT against Tlm was 0.431. Regarding GGGCGACACAAGGUUUUUGTT against Kif3a, the z-score is 1.13 (active).

For GGAAACCAGACUUUCCCUATT against V1ra5, the z-score is -0.806. The value for GCCGGUUUCAGUUAAAGAGTT against Pccb was 2.26; that for GGCCUCCCUACUUGAAGACTT against Crip3 was 1.71 (active); that for GGAUGAUACUUCAUUACACTT against Ankrd12 was -0.613.

With “CCACCAUCAAAUAUAACUATT against 9930021J03Rik”, the z-score is 0.126. The value for GCGGCAUAAGUCCAAGCACTT against Crk7 was -1.76; that for GCUACUCAUGCUAGAUGACTT against Gba was 1.64. As for CCAUGAUGAUAAUCUGAAUTT against B930090D16Rik, the z-score is 0.709. The value for GGGAUACUGGUGCUUAACUTT against Abhd1 was 0.661; that for CCCUCCAAGAUAGAAGCGGTT against 2610021K21Rik was 0.124.

Take GGUGAAACUGAAUAAAAUCTT against 4931406C07Rik: the z-score was 1.09. The value for “GACAAAUAGUGCAGGAGGATT against 2310069N01Rik” was 0.444; that for GGUCCUCUAAAGAAUAAAGTT against Ela3b was 0.513 (active); that for CCUCUCCAACAACCAACUATT against 2900010D03Rik was -1.42. The value for GGACUUAGACAUCCACCUCTT against 1700034O15Rik was -0.799. Turning to CCUUGAAAUACUGAGUGACTT against AU067695, the z-score is 1.17. The value for GGGCUGAUGUGGGCUAAAUTT against 1110001E17Rik was 4.07 (active); that for CCUUCUGGCCCAGACGAUUTT against Pxmp2 was -0.173.

Take GGGAACAGCAUCUCUGUCATT against E130115E03Rik: the z-score is -0.944. The value for GGAUGAAGAGAAAAAUUGATT against Slc20a1 was 2.96 (active); that for “GGACUACCUCACACUCUUCTT against Oprs1” was -0.235; that for CCUUAUUUUACGGAACUGCTT against Olfr1018 was 0.819.

With “GGAAAGUGUGUUCAUUAGUTT against Pla2g2d”, the z-score was -0.775.

Regarding “GGUCCUUCCUCAGAUCCCUTT against 5730457F11Rik”, the z-score was 1.66 (active). As for GGAGGAUACCUUCUUCUACTT against Mta3, the z-score was 0.46. The value for GCUGAACUAUAACUUGAAATT against Stat1 was 0.735; that for CGAUAAACUGGAUACCACUTT against A430083B19Rik was -0.3; that for GGUACCGGAAAGGAAGUGUTT against Grm1 was -0.666. GGGUUUCUGUUUGAUUCCATT against Gria1: the z-score is 1.91 (active).

As to GGGCUAUUAAAUGAUUUCATT against Pax1, the z-score is -0.101. Consider GGGAGAGGCACAAAGCAUATT against Ubxd3, for which the z-score was 1.27. The value for CCGACAAAUAAAGGCUUUATT against Ddx52 was -0.0103. The value for GGAUAUCAAAGACAAAGCATT against 3100002B05Rik was 0.612. The value for GCUUGAUCAACAAGUGGAGTT against Nup62 was -1.64; that for GGGCCUAUAUAACAUCUUGTT against Usp11 was 0.581 (active); that for “CCAACUGUAGAUGUAUAUATT against Pmp22” was 0.0495.

On to CCGUCUAUACAUCUUUCCATT against D630005B22Rik, for which the z-score was -1.51. The value for GGACAUUCGUGGUUCCAUCTT against 4833412N02Rik was 0.546; that for CCAUCUAUGAUCCCAGAGCTT against Fbxw9 was 0.241. The value for CCCUUGGAGGAAGCUAACUTT against Pde2a was 1.27 (active).

As for GGCUUAUGUCCCAAAGCUATT against Nexn, the z-score is 1.35. The value for GCUACAAAGCGAUGUUUCATT against Pola2 was -1.88; that for GGUGAAGCUGAAACAACAUTT against BC020002 was 0.323. For the sequence GCUUGUGAUCGACUCUGCATT against Centb5, the z-score was 0.0161. The value for GGACAAGUUGUUGGACUACTT against Smarca3 was 1.04 (active); that for GGAAUUUGACAAACUCAGCTT against Rcn3 was 0.337; that for “GGGCAGAGUGAUGUUGUCATT against Gsdmdc1” was -1.93. Turning to GGUCAAAAGAAACAGGUGUTT against 2310047I15Rik, the z-score is 0.438. The value for “GAUAUAAGGACUCUUUGAATT against 4732486J07Rik” was -0.212; that for “GGAAAUGCUUCUGAGCUAGTT against 5830417C01Rik” was 0.677.

Take GGUCUCAAUCAGAGUUACATT against D430030K24Rik: the z-score was 1.08 (active).

For the sequence GCACCUUAAAAAUGAAGAUTT against D12Ertd551e, the z-score is -0.616.
